Assay outcomes from PubChem.
Most compounds without a hit are left out; they make up all but 11% or so of the library.
BAZ2B block = inhibitors of human BAZ2B bromodomain. Potency, µM (titrated, usually from 114 µM), inactives show at the top dose activity change, negative = inhibition, most hits filed as inhibitors. Q9UIF8. 4.4% of 360,000 active. AID 504333. AlphaScreen BAZ2B-H3K14Ac peptide displacement; also: % is scaled to controls: 0 for no effect and ±100 for the full control effect; nearly all actives have a fitted effect of over 60% in size
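BAZ2B (50 nM) with biotin-H3(5-23)K14Ac peptide (50 nM) in PBS pH 7.4, 0.01% Tween-20, preformed 30 min, then compound 30 min at room temperature; top concentration 110uM. AlphaScreen streptavidin donor/nickel chelate acceptor beads (10 ug/mL final), 20 min dark, signal read.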
G9a inh = G9a (human) methyltransferase inhibition; AID 504332; 8.8% of 350,000 active; Q96KQ7; Potency, µM (series often up to 102 µM), for the others: at the highest dose activity, negative = inhibition, usual class: inhibitors; G9a H3K9 monomethylation, AlphaScreen, 2 h; also: % is scaled to controls: 0 for no effect and ±100 for the full control effect; nearly all actives have a fitted effect of over 75% in size
Target sequence (Q96KQ7 913-1193 limits assumed): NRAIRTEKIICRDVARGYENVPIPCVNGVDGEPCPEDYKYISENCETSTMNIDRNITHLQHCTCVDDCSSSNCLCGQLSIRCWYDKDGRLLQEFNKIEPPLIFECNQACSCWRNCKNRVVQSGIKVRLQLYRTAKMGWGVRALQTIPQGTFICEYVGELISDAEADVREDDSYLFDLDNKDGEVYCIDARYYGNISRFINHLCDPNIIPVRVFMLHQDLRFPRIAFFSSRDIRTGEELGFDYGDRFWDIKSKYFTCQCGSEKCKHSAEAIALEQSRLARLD
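AlphaScreen read-out: biotin-H3K9 peptide (500 nM) methylation by 20 nM enzyme with 20 uM SAM, 2 h at room temperature after 15 min compound preincubation; anti-monomethyl H3K9 antibody plus donor/acceptor beads, 10 min dark.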
HP1b binding inh = blocks HP1-beta chromodomain binding to methylated histone tails | 0.56% of 390,000 active | P83916 | AlphaScreen HP1-beta / biotin-H3K9me3 peptide binding | AID 540317 | Potency, µM (top dose mostly 114 µM), inactives show at the top dose activity change, negative = inhibition, most hits filed as inhibitors; also: nearly all actives have a fitted effect of over 70% in size
Target sequence (P83916 whole entry, looked up): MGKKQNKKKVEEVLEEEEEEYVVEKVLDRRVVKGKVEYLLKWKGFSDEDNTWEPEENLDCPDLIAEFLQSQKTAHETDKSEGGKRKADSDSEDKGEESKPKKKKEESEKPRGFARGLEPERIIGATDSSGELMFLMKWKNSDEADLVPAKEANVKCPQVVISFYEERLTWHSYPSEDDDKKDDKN
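Compound inhibition of the preformed complex between 50 nM HP1-beta and 50 nM biotinylated H3K9me3 peptide was read by AlphaScreen. Buffer was PBS pH 7.4 with 0.01% Tween-20. Incubations ran 30 min at room temperature, with 10 ug/mL donor/acceptor beads.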
JMJD2A Tudor inh = inhibitors of human JMJD2A Tudor domain. O75164. AID 504339. 4.4% of 390,000 active. Potency, µM (titrated, usually from 114 µM), for the others: at the top dose activity change, negative = inhibition, most hits filed as inhibitors. AlphaScreen JMJD2A-Tudor / H3K4me3 peptide binding; also: % is scaled to controls: 0 for no effect and ±100 for the full control effect; nearly all actives have a fitted effect of over 50% in size
L3MBTL1 inh = L3MBTL1 (human) inhibition | AID 485360 | 0.66% of 230,000 active | AlphaScreen L3MBTL1–H3K9me1 peptide binding | Q9Y468 | Potency, µM (highest dose often 57.1 µM), for the others: at the top dose activity, negative = inhibition, most hits filed as inhibitors; also: % is scaled to controls: 0 for no effect and ±100 for the full control effect; nearly all actives have a fitted effect of over 60% in size
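Displacement of a biotinylated histone H3(1-15) peptide monomethylated at Lys9 (75 nM) from L3MBTL1 (50 nM) was measured by AlphaScreen after a 30 min room-temperature compound incubation; cefsulodin titration served as intraplate control.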
The depositor's hits bear a star; ? = inconclusive; . = not tested or not shown; [ ] = dose if it differs, or a comment. Calls follow the shape of the dose curve; as a rule, active = well fitted inhibition curve with a large enough effect; inconclusive = small, poorly fitted or top-dose-only effect; inactive = no such curve, though single readings can be large or run the other way. Potency is read from the fitted curve at half-maximal effect.

SMILES | BAZ2B block | G9a inh | HP1b binding inh | JMJD2A Tudor inh | L3MBTL1 inh
Cc1ccc(C2=CC(c3ccccc3)n3ncnc3N2)cc1 (stereo unspecified) | . | . | 55% | -8% | .
COC(=O)c1cccc(-c2ccc(C(c3c(C)[nH][nH]c3=O)c3c(C)[nH][nH]c3=O)o2)c1 | 40µM* | 2.2µM* | ? | 56µM* | -16%
CCN1CCN(c2ccc(S(=O)(=O)N3CCOCC3)cc2NC(=O)c2sccc2C)CC1 | -5% | 13µM* | 6% | -21% | -7%
Cn1c(/N=C/c2cccs2)nc2ccccc21 | -12% | 2%[12.7 µM] | -5% | -23% | 2%
O=C1NCN(c2ccccc2)C12CCN(CCCC(c1ccc(F)cc1)c1ccc(F)cc1)CC2 | ? | 10µM* | -31% | 40µM* | ?
Cc1[nH][nH]c(=O)c1C(c1c(C)[nH][nH]c1=O)c1cn(Cc2ccc(F)cc2)c2ccccc12 | 45µM* | 8.9µM* | ? | 50µM* | ?
NC(=O)C1CCN(c2nc(-c3ccccc3-c3ccccc3)cs2)CC1 | ? | -1%[12.7 µM] | -15% | 45µM* | -11%
CCc1ccc2occ(CC(=O)Nc3c(C(=O)c4ccc(F)cc4)oc4ccccc34)c2c1 | -2% | ? | 37% | -2% | .
COc1ccc(CNC(=O)c2ccc3nc(-c4ccc(F)cc4)c(-c4ccc(F)cc4)nc3c2)cc1 | 0% | -3%[59 µM] | 34% | -4% | .
CC(=O)N1CCc2c(sc3c2c(=O)n(-c2ccccc2)c(=O)n3CC(=O)c2ccc(F)cc2)C1 | -3% | 4%[59 µM] | 27% | -14% | .
Clc1ccc(-c2nnc(-c3ccc(Br)cc3)c(N3CCSCC3)n2)cc1 | ? | 40%[12.7 µM] | 3% | -22% | -4%
CC(C)CN(C(=O)CN(C)C(=O)Cc1ccc(Cl)cc1)c1c(N)n(CC(C)C)c(=O)[nH]c1=O | 2% | -40% | 15% | -15% | 9%
COc1ccc(S(=O)(=O)Nc2ccc(OCC(=O)O)cc2)c2ccccc12 | -1% | -15% | 3% | -16% | .
O=C(Nc1ccc(Nc2ccccc2)cc1)c1ccc(Cl)c([N+](=O)[O-])c1 | 40µM* | . | ? | 50µM* | -25%
CCCNC(=O)c1nn2c(C(F)(F)F)cc(-c3ccccc3)nc2c1Br | 8% | -7% | 37% | -10% | 8%
C/C(=N\NC(=O)C1CCCN(S(=O)(=O)c2ccccc2)C1)c1ccncc1 (stereo unspecified) | -5% | 14%[59 µM] | 48% | 3% | -4%
Cc1ccc(-n2c(=O)c3oc4ccccc4c3n(Cc3ccccc3F)c2=O)cc1C | -39% | 5%[59 µM] | 40% | 8% | .
CCOc1ccc(NC2=CC(=O)C(=O)c3ccccc32)cc1 | . | . | -8% | -28% | .
O=C(CCN1C(=O)/C(=C\c2ccccc2)SC1=S)Nc1ccc(C(=O)O)cc1 | 56µM* | ? | -30% | ? | .
O=C(C1CCN(S(=O)(=O)c2cccc3nonc23)CC1)N1CCN(c2ccccc2)CC1 | -25% | -29%[59 µM] | 14% | -25% | .
COc1ccc2sc(N(Cc3cccnc3)C(=O)C3COc4ccccc4O3)nc2c1 (stereo unspecified) | -6% | 3%[59 µM] | 15% | -11% | .
O=C(OCC(=O)N1CCCc2ccccc21)c1c(F)cccc1F | 20% | ? | 30% | 0% | 5%
CCOCCCNS(=O)(=O)c1ccc(NC(=O)c2ccc(OC)c([N+](=O)[O-])c2)cc1 | 0% | 11% | -15% | 11µM* | 5%
S=C(Nc1ccc(Cl)cc1)N1CCN(C2CCCCC2)CC1 | 3% | 18%[2.33 µM] | 16% | -23% | 8%
Cc1cnc(NC(=O)CSc2ncc(-c3ccccc3)n2Cc2ccco2)s1 | 22µM* | ? | -2% | ? | .
SMILES | BAZ2B block | G9a inh | HP1b binding inh | JMJD2A Tudor inh | L3MBTL1 inh
Cc1ccc(-c2nc(S(=O)(=O)c3ccc(C)cc3)c(SCC(=O)NCC3CCCO3)o2)cc1 (stereo unspecified) | -2% | 45µM* | 19% | -4% | .
CCNC(=O)CC1S/C(=N/N=C(\C)c2ccccc2)NC1=O (stereo unspecified) | -25% | 47% | 20% | ? | 7%
Cc1c(-c2cc[n+]([O-])cc2)oc2ccc(Br)cc2c1=O | -20% | -6% | . | . | -6%
Fc1ccc(-c2csc(N3CCOCC3)n2)cc1 | -23% | . | -3% | -17% | -2%
CN1CCN(CCCN2c3ccccc3Sc3ccc(S(=O)(=O)N(C)C)cc32)CC1 | ? | 10µM* | 38% | -4% | -1%
COc1cc(NC(=O)Cn2nc(-c3ccc(F)cc3)ccc2=O)ccc1-n1cnnn1 | . | -5% | 32% | -15% | 4%
Cc1nc2sccn2c1-c1nc(-c2cc3ccccc3o2)cs1 | ? | 0%[59 µM] | -12% | 25µM* | 9%
O=C(CCC1N=C2c3ccccc3N=C(SCc3ccc(Cl)cc3)N2C1=O)N1CCN(c2ccccc2)CC1 (stereo unspecified) | -25% | 6%[59 µM] | 13% | -24% | .
O=C(Oc1ccc(Br)cc1C(=S)N1CCOCC1)c1ccccc1 | 10% | 45µM* | -15% | -20% | .
COC(=O)CCC(=O)OC1(C)C(=O)C=C2C=C(c3ccsc3)OC=C2C1=O (stereo unspecified) | . | . | ? | 50µM* | .
Cc1cc2cc(CN(Cc3ccco3)C(=O)NCc3ccccc3)c(=O)[nH]c2cc1C | ? | 50µM* | 2% | -21% | -10%
S=c1[nH]c2ccccc2n1CCc1ccncc1 | . | . | 45% | ? | .
CC1CCCN(Cc2c(O)ccc3c2O/C(=C\c2ccco2)C3=O)C1 (stereo unspecified) | ? | 3.5µM* | -10% | ? | -24%
CC(SC1=NS(=O)(=O)c2ccccc21)C(=O)O (stereo unspecified) | . | . | ? | 28µM* | .
Cn1c(-c2sc3cc(C(F)(F)F)cnc3c2-c2cccs2)n[nH]c1=S | -1% | 4µM* | 2% | -30% | -14%
O=c1c(-c2cc(F)cc(F)c2)nc2cnc(N3CCNCC3)nc2n1-c1ccccc1 | . | 9%[0.501 µM] | . | . | .
COc1cc(C2C=C(c3cccs3)Nc3ncnn32)cc(OC)c1OC (stereo unspecified) | -26% | 32µM* | 31% | ? | 0%
COCC(=O)Oc1c(Sc2ccccc2[N+](=O)[O-])c(C)nn1C(C)(C)C | ? | 22µM* | 2% | -13% | -21%
Cc1ccc(O)c(N=Nc2nccs2)c1 | 10µM* | ? | ? | 35µM* | ?
Cc1ccc(NS(=O)(=O)c2ccc(-c3cc(C)no3)cc2)c(C)c1 | -2% | 1%[59 µM] | 45% | -6% | .
CC(=O)c1c(C)nc2nc(-c3ccccc3)nn2c1C | -9% | 2%[59 µM] | 13% | -2% | .
O=C(C=Cc1ccco1)c1cc(Cl)ccc1O | . | . | 50µM* | 22µM* | .
CN(C)CCCN1c2ccc3ccccc3c2Sc2cccc(Cl)c21 | . | . | ? | 50µM* | .
O=P(c1ccccc1)(c1ccccc1)c1nc(-c2ccc(Cl)cc2)oc1N1CCOCC1 | 45µM* | ? | -30% | ? | -7%
Cc1cccc(C)c1Nc1nnc(SCC(=O)c2ccc3c(c2)NC(=O)CO3)s1 | -5% | 11µM* | 22% | -17% | -5%
CCn1c(O)c(C2=c3ccccc3=NC2=O)c2cc(Br)ccc21 | -35% | ? | 7% | -19% | -14%
COc1ccc(-c2nc3sc(CCNC(=O)c4cc(Cl)ccc4OC)c(C)n3n2)cc1 | -7% | -1%[59 µM] | 12% | -6% | .
